Consider 13 compounds from PubChem BioAssay (NCI).

Test systems include DU-145 prostate; K-562 leukemia; MALME-3M melanoma; MDA-MB-231 breast; RXF 393 renal; SF-268 CNS; SF-295 CNS; SF-539 CNS; UACC-257 melanoma; M14 melanoma.
What all share (experiment): NCI-60 one-dose screen, 48 h (100 = growth as untreated, 0 = no growth, -100 = all killed)
Details in all cases: 10 µM unless noted

Structures are written as SMILES. “And” between values parts separate entries of the source, which are not always exact repeats. Equal values may be shown once. The panel holds about 83,000 compounds, 20% with a hit somewhere; the sample as a whole holds those more often.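 Plates (96-well) were seeded with cells, treated with compound at one concentration, and incubated for 48 hours before percent growth was determined.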 The source made the active and inactive calls. Rule for the calls: active = growth percent below 10; inactive = the rest.

`Cc1cc(N2CCCCC2)nc(NCc2cc(Nc3ccnc4cc(Cl)ccc34)ccc2F)n1`: the growth is -1.6% (active) in the test on DU-145 prostate; -31.4% (active) in the test on K-562 leukemia; -75% (active) in the test on MALME-3M melanoma; -73.3% (active) in the test with MDA-MB-231 breast; -66.2% (active) in the test with RXF 393 renal; -17.2% (active) with SF-268 CNS. The growth was -84.5% (active) in the test on SF-295 CNS, -77.7% (active) in the test on SF-539 CNS, -64.4% (active) in the test with UACC-257 melanoma and -67.8% (active) with M14 melanoma.
Turning to `C=CCNC(=O)Cc1c(-c2ccc(OC)cc2)oc2c(OC)c3c(c(OC)c12)OCO3`, the growth in the test with DU-145 prostate was 104% (inactive); with K-562 leukemia, 102% (inactive); in the test with MALME-3M melanoma, 106% (inactive); in the test with MDA-MB-231 breast, 91.1% (inactive); with RXF 393 renal, 90.8% (inactive); in the test on SF-268 CNS it was 96.2% (inactive). In addition, the growth with SF-295 CNS was 106% (inactive); in the test on SF-539 CNS, 103% (inactive); in the test with UACC-257 melanoma it was 105% (inactive); with M14 melanoma, 101% (inactive).
For `Oc1ccccc1C=Nc1ccc(N2CCN(c3ccccc3)CC2)cc1`, the growth is 104% (inactive) with DU-145 prostate; 80.7% (inactive) in the test on K-562 leukemia; 114% (inactive) with MALME-3M melanoma; 100% (inactive) in the test with MDA-MB-231 breast; 97.7% (inactive) in the test with RXF 393 renal; 99.2% (inactive) in the test on SF-268 CNS. For the same compound, the growth is 103% (inactive) in the test on SF-295 CNS, 77.2% (inactive) in the test on SF-539 CNS, 97% (inactive) with UACC-257 melanoma and 96.3% (inactive) in the test on M14 melanoma.
`CCCCCCCCN(CCCCCCCC)CC(O)c1cc(Cl)ccc1OC` (stereo not given): the growth with DU-145 prostate is 81.8% (inactive); in the test on K-562 leukemia, 50.1% (inactive); in the test with MALME-3M melanoma it was 99.5% (inactive); with MDA-MB-231 breast, 51.6% (inactive); in the test on RXF 393 renal, 51.9% (inactive); in the test with SF-268 CNS it was 84.4% (inactive). For the same compound, the growth with SF-295 CNS is 76.9% (inactive); with SF-539 CNS, 77.8% (inactive); with UACC-257 melanoma, 90.4% (inactive); with M14 melanoma, 84.9% (inactive).
On to `Cc1ccc(C(=O)N(CCCN)[C@@H](c2nc3cc(Cl)ccc3c(=O)n2Cc2ccccc2)C(C)C)cc1`, for which the growth is 1.24% (active) with DU-145 prostate; -30.6% (active) in the test on K-562 leukemia; -79% (active) with MALME-3M melanoma; -75.7% (active) with MDA-MB-231 breast; 6.94% (active) with RXF 393 renal; -21.8% (active) in the test with SF-268 CNS. Also, the growth was -60.4% (active) in the test on SF-295 CNS, -75.2% (active) in the test with SF-539 CNS, -56.6% (active) with UACC-257 melanoma and -65.2% (active) in the test on M14 melanoma.
On to `O=c1c2c([nH]c3ccccc13)CCCC2`, for which the growth in the test with DU-145 prostate was 106% (inactive) and 70.7% (inactive); in the test on K-562 leukemia it was 95.9% (inactive) and 11.3% (inactive); in the test with MALME-3M melanoma, 104% (inactive) and 36.8% (inactive); with MDA-MB-231 breast, 95.8% (inactive) and 54.9% (inactive); in the test with RXF 393 renal, 105% (inactive) and 63.4% (inactive); in the test with SF-268 CNS it was 98.8% (inactive) and 53.2% (inactive). In addition, the growth in the test with SF-295 CNS is 95.4% (inactive) and 13.1% (inactive); with SF-539 CNS, 99.5% (inactive) and 46% (inactive); in the test with UACC-257 melanoma it was 100% (inactive) and 58.8% (inactive); in the test on M14 melanoma, 98.5% (inactive) and 15.6% (inactive).
For the compound `O=C(CN1C(=O)S/C(=C\C(Cl)=C\c2ccccc2)C1=O)NC1C=CS(=O)(=O)C1` (stereo not given), the growth in the test with DU-145 prostate was 24.8% (inactive); in the test with K-562 leukemia, 4.66% (active); with MALME-3M melanoma it was -24.9% (active); in the test with MDA-MB-231 breast it was 14.3% (inactive); with RXF 393 renal, -77.8% (active); in the test with SF-268 CNS, 63.9% (inactive). The growth in the test with SF-295 CNS is 80.8% (inactive); in the test with SF-539 CNS it was 1.56% (active); in the test with UACC-257 melanoma, 45.2% (inactive); with M14 melanoma it was -49.9% (active).
With `CC[C@@H]1NC(=O)[C@H]([C@H](O)[C@H](C)C/C=C/c2ccc(CN3C(=O)C(C)=C(C)C3=O)cc2)N(C)C(=O)[C@H](C(C)C)N(C)C(=O)[C@H](CC(C)C)N(C)C(=O)[C@H](CC(C)C)N(C)C(=O)[C@@H](C)NC(=O)[C@H](C)NC(=O)[C@H](CC(C)C)N(C)C(=O)[C@H](C(C)C)NC(=O)[C@H](CC(C)C)N(C)C(=O)CN(C)C1=O`, the growth in the test on DU-145 prostate is 73.9% (inactive); in the test with K-562 leukemia it was 70% (inactive); in the test on MALME-3M melanoma, 88.2% (inactive); in the test with MDA-MB-231 breast, 71.5% (inactive); in the test with RXF 393 renal, 80% (inactive); with SF-268 CNS, 71% (inactive). Besides, the growth in the test on SF-295 CNS is 69.4% (inactive); in the test on SF-539 CNS it was 86.9% (inactive); with UACC-257 melanoma it was 69.4% (inactive); with M14 melanoma, 60% (inactive).
As to `COC1=CC(=O)C(OC)=C(O)C1=O`, the growth in the test with DU-145 prostate was 109% (inactive); with K-562 leukemia, 103% (inactive); with MALME-3M melanoma, 97.7% (inactive); in the test on MDA-MB-231 breast, 100% (inactive); with RXF 393 renal, 104% (inactive); in the test on SF-268 CNS it was 107% (inactive). The growth with SF-295 CNS is 102% (inactive); in the test on SF-539 CNS, 92.4% (inactive); with UACC-257 melanoma, 97.4% (inactive); in the test on M14 melanoma, 97.2% (inactive).
As for `CCCCC1COc2cccc3c2N1C=C/C3=C\C(=O)N(C)c1cccc(Cl)c1` (stereo not given), the growth in the test on DU-145 prostate was 103% (inactive); with K-562 leukemia, 91% (inactive); in the test with MALME-3M melanoma, 107% (inactive); in the test with MDA-MB-231 breast, 103% (inactive); in the test on RXF 393 renal it was 108% (inactive); in the test on SF-268 CNS, 97.9% (inactive). Besides, the growth in the test on SF-295 CNS was 97.6% (inactive); in the test with SF-539 CNS, 104% (inactive); in the test on UACC-257 melanoma, 103% (inactive); in the test with M14 melanoma, 102% (inactive).
Consider `Nc1nc(Nc2cccnc2)sc1C(=O)c1ccccc1F`, for which the growth with DU-145 prostate was 17.8% (inactive); with K-562 leukemia it was 66.5% (inactive); with MALME-3M melanoma, 157% (inactive); in the test on MDA-MB-231 breast, 83.1% (inactive); in the test on RXF 393 renal it was -42% (active); in the test with SF-268 CNS it was 20.8% (inactive). The growth with SF-295 CNS was 34.9% (inactive); in the test with SF-539 CNS, -3.32% (active); in the test on UACC-257 melanoma it was 72.9% (inactive); in the test with M14 melanoma, 59.2% (inactive).
On to `O=C(NCc1cccnc1)/C(=C\c1ccc(Br)cc1)S(=O)(=O)c1ccccc1`, for which the growth in the test with DU-145 prostate is -86.8% (active); in the test on K-562 leukemia, 29.7% (inactive); with MALME-3M melanoma, -20.5% (active); with MDA-MB-231 breast it was -65.7% (active); with RXF 393 renal it was -88% (active); with SF-268 CNS, -30.9% (active). In addition, the growth was 13.9% (inactive) in the test with SF-295 CNS, -59% (active) with SF-539 CNS, -20.5% (active) in the test with UACC-257 melanoma and -41.1% (active) in the test on M14 melanoma.
Consider `Cc1nc(Nc2ncc(C(=O)Nc3c(C)cccc3Cl)s2)cc(N2CCN(CCO)CC2)n1`, for which the growth was 10.2% (inactive) and 12.5% (inactive) in the test with DU-145 prostate; 7.66% (active) in the test with K-562 leukemia; 51.4% (inactive) and 31.2% (inactive) with MALME-3M melanoma; 11.2% (inactive) and 8.95% (active) in the test with MDA-MB-231 breast; -18.9% (active) and -46.2% (active) with RXF 393 renal; 28.4% (inactive) and 30.3% (inactive) with SF-268 CNS. Besides, the growth in the test with SF-295 CNS was 57.4% (inactive) and 37.3% (inactive); with SF-539 CNS, 18.8% (inactive) and -9.03% (active); with UACC-257 melanoma, 79.1% (inactive) and 48.4% (inactive); with M14 melanoma it was 42.4% (inactive) and 17.5% (inactive).
